Bioassay records from PubChem.
USP28 inh – inhibitors of human USP28 deubiquitinase. inhibition, % at 25 µM. purified USP28, Ub-rhodamine cleavage fluorescence, 30 min. actives 3% (n = 47,000). Ubiquitin carboxyl-terminal hydrolase 28 (Homo sapiens), Q96RU2. AID 1645857, 2021
USP17 block – inhibitors of human USP17 deubiquitinase; purified USP17, Ub-rhodamine cleavage fluorescence, 3 h; actives 6.5% (n = 47,000); Ubiquitin carboxyl-terminal hydrolase 17-like protein 5 (Homo sapiens), A8MUK1; inhibition, % at 50 µM
USP30 block – inhibitors of human USP30 deubiquitinase. inhibition, % at 25 µM. purified USP30, Ub-rhodamine cleavage fluorescence. actives 5.3% (n = 47,000)
OTUD3 inh – inhibitors of human OTUD3 deubiquitinase | OTU domain-containing protein 3 (Homo sapiens), Q5T2D3 | purified OTUD3, Ub-rhodamine fluorescence, 2 h | inhibition, % at 25 µM | actives 0.7% (n = 47,000) | AID 1645858, 2021
Target sequence (Q5T2D3 whole entry, looked up, the tested form may be a part): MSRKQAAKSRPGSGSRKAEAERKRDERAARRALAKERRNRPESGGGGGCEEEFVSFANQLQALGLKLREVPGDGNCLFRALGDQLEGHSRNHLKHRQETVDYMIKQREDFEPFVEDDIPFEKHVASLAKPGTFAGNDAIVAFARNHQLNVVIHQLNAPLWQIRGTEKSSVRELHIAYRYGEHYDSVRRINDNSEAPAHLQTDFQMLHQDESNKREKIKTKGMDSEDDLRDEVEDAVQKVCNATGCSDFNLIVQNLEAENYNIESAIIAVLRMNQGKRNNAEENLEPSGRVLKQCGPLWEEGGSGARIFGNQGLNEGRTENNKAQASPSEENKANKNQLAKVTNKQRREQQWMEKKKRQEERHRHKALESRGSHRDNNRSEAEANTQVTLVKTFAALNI
Starred values were filed as active, the others as inactive. Sampled rows, rich in hits. Any-hit rate of the full collection: about 11%. Rule as the data show it: active = inhibition above about 30%; inactive = the rest.

`Cc1ccc(-c2csc(-n3ncc(C(=O)N4CCN(C(=O)Nc5cccc6ccccc56)C(C)C4)c3C(C)C)n2)cc1` (stereo not drawn) gave USP28 inh 27, USP17 block 63*, USP30 block -53 and OTUD3 inh 8.
`Cc1ccc(NC(=O)Cn2c(=O)n(CC(=O)NCCc3ccccc3)c(=O)c3sccc32)cc1C` gave USP28 inh 11, USP17 block 23, USP30 block 47* and OTUD3 inh 1.
Screening CC(C)N1CC[C@@H]2[C@H]1C(=O)NC[C@H](CCC(=O)N1CCN(c3ccccc3)CC1)N2C returned USP28 inh 4, USP17 block -61, USP30 block -3 and OTUD3 inh 4.
Screening CSc1nc(SCC(=O)N(c2ccccc2)c2ccccc2)c2c3c(sc2n1)COC(C)(C)C3 returned USP28 inh -11, USP17 block -4, USP30 block -3 and OTUD3 inh 0.
CN1[C@@H](CCC(=O)N2CCN(c3ccccn3)CC2)CNC(=O)[C@@H]2[C@H]1CCN2C1CCOCC1 was read as USP28 inh 36*, USP17 block -33, USP30 block 44* and OTUD3 inh 14.
CCC(C)c1ccc(-c2csc(Cn3c(CN4CCN(C)CC4)nc4ccccc4c3=O)n2)cc1 (stereo not drawn) was read as USP28 inh -6, USP17 block 58*, USP30 block -25 and OTUD3 inh 2.
Screening CNc1cc(C)nc(C2COCCN2C(=O)c2noc3c2CCCC3)n1 (stereo not drawn) returned USP28 inh 15, USP17 block 5, USP30 block 10 and OTUD3 inh 12.
CN1C(=O)c2ccccc2OCCCCC[C@H]2[C@@H]1CCCN2C(=O)CCN1CCC(C(N)=O)CC1 was read as USP28 inh 5, USP17 block -43, USP30 block 6 and OTUD3 inh 7.
Screening Cc1cc(C)cc(C(=O)N2CCCC3(CCCC(=O)N3C)C2)c1 (stereo not drawn) returned USP28 inh 3, USP17 block -17, USP30 block 10 and OTUD3 inh 6.
For CC(C)Cn1nc(C(=O)N(CCc2cccs2)Cc2cccs2)c2ccccc2c1=O the results were USP28 inh 15, USP17 block 33*, USP30 block 28 and OTUD3 inh 7.
Cc1ccccc1C(=O)Nc1ccc2c(c1)Sc1ncccc1C(=O)N2C was read as USP28 inh -7, USP17 block 5, USP30 block -51 and OTUD3 inh -8.
Cc1cc(NC(=O)c2ccccc2F)ccc1-c1cc2ccccc2oc1=O was read as USP28 inh 14, USP17 block 5, USP30 block 12 and OTUD3 inh 3.
Screening COc1ccc(-c2cc3nc([C@H](C)NC(=O)Cc4ccccc4C)nn3cn2)cc1 returned USP28 inh 20, USP17 block 61*, USP30 block 27 and OTUD3 inh 47*.
Screening COc1ccc(NC(=O)Nc2ccc(CCc3nc4ccccc4[nH]3)cc2)c(OC)c1 returned USP28 inh 28, USP17 block 59*, USP30 block 76* and OTUD3 inh 16.
`O=C(NCC1CCCO1)c1cc2c(cn1)[nH]c1ccccc12` (stereo not drawn) gave USP28 inh 34*, USP17 block -38, USP30 block -59 and OTUD3 inh -9.
Screening COc1ccc(-c2noc([C@@H]3C[C@H](NC(=O)Nc4ccc(C)cc4)CN3C)n2)cc1 returned USP28 inh 9, USP17 block 4, USP30 block 42* and OTUD3 inh 10.
C[C@H]1C(=O)N(C)[C@@H]2CCN(C(=O)C3CCCCC3)[C@@H]2C(=O)N1C was read as USP28 inh 12, USP17 block 9, USP30 block 33* and OTUD3 inh 10.
`O=C(CN1C(=O)c2ccccc2Sc2ccc(C(=O)N3CCCC3)cc21)NCc1ccco1` gave USP28 inh -26, USP17 block 0, USP30 block -134 and OTUD3 inh -7.
For O=C(Nc1ccc2c(c1)OCCO2)c1c(-c2ccccc2)nnc2ccccc12 the results were USP28 inh -5, USP17 block 31*, USP30 block -12 and OTUD3 inh -7.
Screening CCCCC(C)/C=C(C)/C=C(\C)C(N)=O (stereo not drawn) returned USP28 inh 29, USP17 block 27, USP30 block 32* and OTUD3 inh 14.
For O=c1c2[nH]c3ccc(Br)cc3c2ncn1CCO the results were USP28 inh 1, USP17 block 24, USP30 block 3 and OTUD3 inh -4.
`Cc1cc(=O)n(CC(=O)NCc2ccc(Cl)cc2)c(N2CCOCC2)n1` gave USP28 inh 8, USP17 block 3, USP30 block 19 and OTUD3 inh 9.
For COc1ccc(C(=O)Nc2ccccc2C(=O)NC(Cc2ccc(O)cc2)C(=O)NNC(=O)c2ccccc2Cl)cc1 (stereo not drawn) the results were USP28 inh 75*, USP17 block 82*, USP30 block 69* and OTUD3 inh 75*.
For Cc1ccc(NC(=O)CNC(=O)c2cc3ccccc3o2)cc1 the results were USP28 inh -9, USP17 block 55*, USP30 block -15 and OTUD3 inh -2.
`CCc1cc(=O)n(CC(=O)Nc2cccc(F)c2)c(N2CCOCC2)n1` gave USP28 inh 2, USP17 block 9, USP30 block 17 and OTUD3 inh 6.
For COc1ccc(NC(=O)c2oc(=O)c3ccccc3c2-c2ccccc2)cc1Cl the results were USP28 inh 1, USP17 block 6, USP30 block 0 and OTUD3 inh 0.
For COc1cc(C)ccc1OCC(=O)Nc1ccc(Oc2ccccc2)cc1 the results were USP28 inh 18, USP17 block 9, USP30 block 28 and OTUD3 inh 22.
`COc1ccccc1-c1nnc2sc(COc3cccc(C)c3)nn12` gave USP28 inh 25, USP17 block 17, USP30 block 42* and OTUD3 inh 18.
For CCc1ccccc1N(CC)C(=O)c1cccc2c1SCCC2=O the results were USP28 inh 20, USP17 block 18, USP30 block 33* and OTUD3 inh 16.
`Cc1sc(NC(=O)Cn2nnc3ccccc32)nc1-c1ccc2c(c1)CCN2C(=O)C1CCCCC1` gave USP28 inh 13, USP17 block 31*, USP30 block 30 and OTUD3 inh 5.
O=C(CCn1cnc2c(cnn2-c2ccccc2)c1=O)N1CCCCC1 was read as USP28 inh -17, USP17 block -6, USP30 block -2 and OTUD3 inh -12.
`CCc1ccc(NC(=O)CSc2nnc(CNC(=O)c3ccco3)o2)cc1` gave USP28 inh 8, USP17 block -6, USP30 block -1 and OTUD3 inh 7.
For C[C@@H]1CO[C@@H]2C3=C(C(=O)C=CC3=O)[C@H]3OC(=O)[C@@H]4CCC5[C@@H]1CCC52C34 (stereo partly drawn) the results were USP28 inh 62*, USP17 block 80*, USP30 block 59* and OTUD3 inh 59*.
Screening COc1ccc(Sc2ncccc2-c2nc3ccccc3s2)cc1 returned USP28 inh 12, USP17 block 9, USP30 block 11 and OTUD3 inh 12.
